# Measured values taken from PubChem BioAssay (EPA / NIEHS).
# “And” between values parts separate entries of the source, which are not always exact repeats. Identical values can stand only once. Records with an inconclusive call do not appear. Some structures have more than one record in an assay (separate samples or runs), and their calls can disagree. The source made the active and inactive calls. How the source made its calls, unless noted: active means hit-call score of the fitted dose curve at least 0.9, where 1 is the maximum; inactive means score below 0.9.
# Biological target: Nuclear receptor subfamily 1 group I member 3 (Homo sapiens) (UniProt Q14994)
# Sequence (Q14994 whole entry, looked up): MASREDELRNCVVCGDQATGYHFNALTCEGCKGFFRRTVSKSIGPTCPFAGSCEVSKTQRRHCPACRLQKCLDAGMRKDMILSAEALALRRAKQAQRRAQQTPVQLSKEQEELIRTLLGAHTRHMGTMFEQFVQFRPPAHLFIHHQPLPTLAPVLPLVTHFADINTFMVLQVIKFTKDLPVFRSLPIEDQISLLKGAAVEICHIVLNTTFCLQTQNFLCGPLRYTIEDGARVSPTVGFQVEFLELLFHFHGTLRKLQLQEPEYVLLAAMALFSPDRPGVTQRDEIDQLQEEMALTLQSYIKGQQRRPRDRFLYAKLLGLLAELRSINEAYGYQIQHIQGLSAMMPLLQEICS
# Experiment: ATG_CAR_TRANS: Attagene TRANS-FACTORIAL HepG2 Assay for human Constitutive Androstane Receptor (CAR) (AID 2282969; active means hit-call score of the fitted dose curve at least 0.9, where 1 is the maximum;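 further: activators raise reporter mRNA above DMSO so AC50 marks induction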)
# Conditions: HepG2 Attagene TRANS-FACTORIAL CAR reporter
# Outline: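 Signal is reporter mRNA induction relative to DMSO, measured 24 h after dosing by RT-PCR with fluorescent primer extension and capillary electrophoresis. Human HepG2 liver cells carried transiently transfected chimeric NR-Gal4/GAL4-UAS reporter constructs.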
row,Compound,outcome
1,CCCC(=O)O,inactive
2,Cc1cn([C@H]2C=C[C@@H](CO)O2)c(=O)[nH]c1=O,inactive
3,COc1ccc(OC(F)(F)F)cc1CN[C@H]1CCCN[C@H]1c1ccccc1,inactive
4,CCCCCCCCCCCCCCCCO,inactive
5,CC1=C(C)S(=O)(=O)CCS1(=O)=O,inactive
6,OCC(CO)n1cnc(-c2ccc(F)cc2)c1-c1ccnc(Oc2ccccc2)n1,inactive
7,C/C=C/C=C/C(=O)O,inactive
8,Cc1c(C)c2c(c(C)c1O)CCC(C)(COc1ccc(CC3SC(=O)NC3=O)cc1)O2 (stereo not drawn),inactive
9,CSc1ccc(Oc2ccc(S(N)(=O)=O)cc2CN(C)C)cc1C,inactive
10,CC(COCC(C)OC(=O)c1ccccc1)OC(=O)c1ccccc1 (stereo not drawn),inactive
11,O=C(NS(=O)(=O)/C=C/c1cccs1)c1ccc(F)cc1Br,inactive

# Biological target: Estrogen receptor (Homo sapiens) (UniProt P03372)
# Sequence (P03372 whole entry, looked up): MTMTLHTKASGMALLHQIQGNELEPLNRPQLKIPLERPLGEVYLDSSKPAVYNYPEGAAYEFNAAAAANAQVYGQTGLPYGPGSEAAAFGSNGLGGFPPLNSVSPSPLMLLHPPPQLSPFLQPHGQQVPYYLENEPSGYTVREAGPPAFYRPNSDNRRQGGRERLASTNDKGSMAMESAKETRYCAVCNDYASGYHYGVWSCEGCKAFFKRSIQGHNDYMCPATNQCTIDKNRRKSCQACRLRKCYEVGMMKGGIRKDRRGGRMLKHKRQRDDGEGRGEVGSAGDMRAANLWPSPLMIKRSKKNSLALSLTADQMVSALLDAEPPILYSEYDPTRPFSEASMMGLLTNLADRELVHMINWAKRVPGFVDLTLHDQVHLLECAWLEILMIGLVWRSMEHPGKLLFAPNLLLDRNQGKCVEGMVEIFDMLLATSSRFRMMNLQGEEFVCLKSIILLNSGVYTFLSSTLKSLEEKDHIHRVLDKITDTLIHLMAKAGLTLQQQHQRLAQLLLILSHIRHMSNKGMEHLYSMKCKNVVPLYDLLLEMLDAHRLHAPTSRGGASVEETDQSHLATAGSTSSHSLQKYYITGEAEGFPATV
# Experiment: ATG_ERa_TRANS: Attagene TRANS-FACTORIAL HepG2 Assay for human Estrogen Receptor alpha (ERa) (AID 2282970; active means hit-call score of the fitted dose curve at least 0.9, where 1 is the maximum)
# Conditions: HepG2 Attagene TRANS ERa GAL4 reporter, mRNA
# Outline: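 Liver-derived HepG2 cells expressing chimeric nuclear receptor-Gal4 proteins from transient transfection were exposed for 24 hours. Gain of reporter mRNA signal versus DMSO, read by capillary electrophoresis of FAM-labelled PCR products, was recorded.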
Compound,outcome,AC50
CCCCCCCC(=O)OC,inactive,
O=[Si]=O,inactive,
COc1ccc(OC(F)(F)F)cc1CN[C@H]1CCCN[C@H]1c1ccccc1,inactive,
CCCCCCCCCCCCCCCCO,inactive,
CC1=C(C)S(=O)(=O)CCS1(=O)=O,inactive,
O=C(N[C@@H](c1ccccc1)[C@@H]1CCCCN1)c1cccc(C(F)(F)F)c1Cl,inactive,
Cc1c(C)c2c(c(C)c1O)CCC(C)(COc1ccc(CC3SC(=O)NC3=O)cc1)O2 (stereo not drawn),inactive,
CSc1ccc(Oc2ccc(S(N)(=O)=O)cc2CN(C)C)cc1C,inactive,
Cc1ccc(C(C)(C)C)c(O)c1,,6.64 µM (active)
CCc1nc(N)nc(N)c1-c1ccc(Cl)cc1,inactive,
CS(=O)(=O)c1ccc([C@@H](C[C@H]2CCC(=O)C2)C(=O)Nc2cnccn2)cc1Cl,inactive,
O=C(NS(=O)(=O)/C=C/c1cccs1)c1ccc(F)cc1Br,inactive,
O=C(O)c1[nH]n(-c2ccc(S(=O)(=O)O)cc2)c(=O)c1N=Nc1ccc(S(=O)(=O)O)cc1,inactive,
CC1(C)C(=O)NC(=O)N1CO,,123 µM (active)

# Biological target: Steroid hormone receptor ERR1 (Homo sapiens) (UniProt P11474)
# Sequence (P11474 whole entry, looked up): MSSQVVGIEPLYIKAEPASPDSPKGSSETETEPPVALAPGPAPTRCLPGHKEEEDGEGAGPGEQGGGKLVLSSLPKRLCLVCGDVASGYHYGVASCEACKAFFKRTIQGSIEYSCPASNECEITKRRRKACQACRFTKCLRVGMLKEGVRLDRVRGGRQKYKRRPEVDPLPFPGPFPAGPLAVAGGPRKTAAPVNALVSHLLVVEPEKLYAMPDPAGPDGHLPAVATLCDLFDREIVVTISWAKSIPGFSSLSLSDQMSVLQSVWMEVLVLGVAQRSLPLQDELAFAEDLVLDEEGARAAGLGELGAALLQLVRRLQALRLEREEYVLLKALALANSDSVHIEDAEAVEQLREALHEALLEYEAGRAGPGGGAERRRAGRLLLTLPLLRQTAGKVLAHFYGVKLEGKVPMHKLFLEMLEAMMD
# Experiment: ATG_ERRa_TRANS: Attagene TRANS-FACTORIAL HepG2 Assay for human Estrogen-Related Receptor alpha (ERRa) (AID 2282971; active means hit-call score of the fitted dose curve at least 0.9, where 1 is the maximum)
# Conditions: HepG2 Attagene TRANS reporter, ERRa transactivation
# Outline: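 Reporter transcript induction was quantified by RT-PCR and capillary electrophoresis of FAM-labelled, HpaI-cut products after 24 h treatment of HepG2 cells carrying transiently transfected GAL4-UAS reporter units and an exogenous ERRa-Gal4 fusion; activity scored as increase over DMSO.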
row,Compound,outcome
1,CCCC(=O)O,inactive
2,O=C(N[C@@H](c1ccccc1)[C@@H]1CCCCN1)c1cccc(C(F)(F)F)c1Cl,inactive
3,CC(COCC(C)OC(=O)c1ccccc1)OC(=O)c1ccccc1 (stereo not drawn),inactive
4,Cc1cc(SC2=C(O)C[C@@](CCc3ccc(N)cc3)(C(C)C)OC2=O)c(C(C)(C)C)cc1CO,inactive
5,CC(C)NCC(O)c1ccc(O)c(O)c1 (stereo not drawn),inactive
6,CCCCCCCCCC[N+](C)(C)[O-],inactive
7,CC(C)c1cccc(C(C)C)c1,inactive

# Biological target: X-box-binding protein 1 (Homo sapiens) (UniProt P17861)
# Sequence (P17861 whole entry, looked up): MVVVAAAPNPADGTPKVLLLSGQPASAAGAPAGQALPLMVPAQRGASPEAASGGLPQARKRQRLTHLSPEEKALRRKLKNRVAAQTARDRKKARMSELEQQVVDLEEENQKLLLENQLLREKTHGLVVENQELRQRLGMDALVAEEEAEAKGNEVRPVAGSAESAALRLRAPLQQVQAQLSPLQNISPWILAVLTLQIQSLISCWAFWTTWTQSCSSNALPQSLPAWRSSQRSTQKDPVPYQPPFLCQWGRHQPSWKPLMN
# Experiment: ATG_Xbp1_CIS: Attagene CIS-FACTORIAL HepG2 Assay for human X-box Binding Protein 1 (XBP1) (AID 2282972)
# Conditions: HepG2 XBP1 cis-element reporter, Attagene multiplex; actives raise or lower the signal
# Outline: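 Reporter transcripts were quantified by RT-PCR with fluorescent primer extension and capillary electrophoresis after 24 h chemical exposure. Cells: transiently transfected HepG2 carrying cis-regulated reporter constructs; data fitted bidirectionally relative to DMSO.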
Compound,outcome,AC50
CCCC(=O)O,inactive,
CCCCCCCC(=O)OC,inactive,
CCN(CC)CCOc1ccc(C(=C(Cl)c2ccccc2)c2ccccc2)cc1,inactive,11.2 µM (active)
O=[Si]=O,inactive,
Cc1cn([C@H]2C=C[C@@H](CO)O2)c(=O)[nH]c1=O,inactive,
COc1ccc(OC(F)(F)F)cc1CN[C@H]1CCCN[C@H]1c1ccccc1,inactive,
CCCCCCCCCCCCCCCCO,inactive,
CCCCCCC(CCCCCCCCCCC(=O)OCC(COC(C)=O)OC(C)=O)OC(C)=O (stereo not drawn),inactive,
CC1=C(C)S(=O)(=O)CCS1(=O)=O,inactive,
OCC(CO)n1cnc(-c2ccc(F)cc2)c1-c1ccnc(Oc2ccccc2)n1,inactive,
C/C=C/C=C/C(=O)O,inactive,
O=C(N[C@@H](c1ccccc1)[C@@H]1CCCCN1)c1cccc(C(F)(F)F)c1Cl,,33 µM (active)
COC(=O)CCCC(=O)OC,inactive,
Cc1c(C)c2c(c(C)c1O)CCC(C)(COc1ccc(CC3SC(=O)NC3=O)cc1)O2 (stereo not drawn),inactive,
CSc1ccc(Oc2ccc(S(N)(=O)=O)cc2CN(C)C)cc1C,inactive,
CC(COCC(C)OC(=O)c1ccccc1)OC(=O)c1ccccc1 (stereo not drawn),inactive,
CC(C)COC(=O)CCCCC(=O)OCC(C)C,inactive,
Cc1ccc(C(C)(C)C)c(O)c1,,139 µM (active)
CC(=O)O[C@]1(C(C)=O)CC[C@H]2[C@@H]3C=C(Cl)C4=CC(=O)[C@@H]5C[C@@H]5[C@]4(C)[C@H]3CC[C@@]21C,inactive,45.5 µM (active) and 51.8 µM (active) and 43 µM (active)
Cc1cc(SC2=C(O)C[C@@](CCc3ccc(N)cc3)(C(C)C)OC2=O)c(C(C)(C)C)cc1CO,inactive,
CC(C)NCC(O)c1ccc(O)c(O)c1 (stereo not drawn),inactive,
CCCCCCCCCC[N+](C)(C)[O-],inactive,
CCc1nc(N)nc(N)c1-c1ccc(Cl)cc1,,147 µM (active)
CS(=O)(=O)c1ccc([C@@H](C[C@H]2CCC(=O)C2)C(=O)Nc2cnccn2)cc1Cl,inactive,
O=C(NS(=O)(=O)/C=C/c1cccs1)c1ccc(F)cc1Br,inactive,
O=C(O)c1[nH]n(-c2ccc(S(=O)(=O)O)cc2)c(=O)c1N=Nc1ccc(S(=O)(=O)O)cc1,inactive,
CC(C)c1cccc(C(C)C)c1,inactive,
CN(C)C(=O)NC1(c2ccccc2)CCN(CC[C@@]2(c3ccc(F)c(F)c3)CN(C(=O)c3ccccc3)CCO2)CC1,inactive,
CC1(C)C(=O)NC(=O)N1CO,inactive,
